PubChem BioAssay AID463173 (ICCB-Longwood Screening Facility, Harvard Medical School, 2010)
Among all 52,000 compounds or so, about 1,700 (3.3%) were called active. No stated cut-off is given here; in the data, active means survival mostly below about 52% (no sharp cut-off); inactive means mostly above about 56%. What follows is part of a selection rich in actives, with near analogues and random picks from the rest.

What follows are compounds tested on Wild type (assay: S. aureus survival, RN4220 and DeltatarO strains – OD600, teichoic acid synthesis inhibitors, primary screen (AID 463173)). Details: S. aureus RN4220 wild type/DeltatarO growth, OD600, 18 h, active compounds read low, screened at 18.75 µg/mL (by protocol).

Compound	survival
CC(C)c1cc(-c2nc(-c3cccc(Cl)c3)no2)n[nH]1	131% (inactive)
Cc1ccc(C2CCN(C(=O)Nc3ccc(Cl)cc3)C2)cc1 (stereo unspecified)	71% (inactive)
CCc1nnc(SCc2nc(-c3ccc(OC)cc3)oc2C)c2cc3sccc3n12	86% (inactive)
CCOC(=O)c1ccccc1NC(=O)C(=O)Nc1ccc2nc3n(c(=O)c2c1)CCCCC3	123% (inactive)
O=C(CN(C(=O)c1csnn1)c1ccccc1)NCc1ccc2c(c1)OCO2	114% (inactive)
Cc1ccc(-c2nc(CCNC(=O)C(=O)Nc3c(C)cccc3C)cs2)cc1	0% (active)
Cc1ccc(CNC(=O)CCC(=O)N2Cc3ccccc3Oc3ncccc32)cc1	73% (inactive)
COc1cc(C2c3c(oc4ccc(C)cc4c3=O)C(=O)N2Cc2ccc(F)cc2)ccc1O (stereo unspecified)	83% (inactive)
CC(=O)Nc1ccc(NC(=O)c2cc(-c3ccc4c(c3)OCCO4)on2)cc1	109% (inactive)
CCC12C=CCN3CCC4(c5ccc(OC)cc5NC4C(O)(C(=O)OC)C1OC(C)=O)C32 (stereo unspecified)	100% (inactive)
COc1ccc(OC)c(NC(=O)c2sc3nc4c(cc3c2N)CCCCCC4)c1	70% (inactive)
COc1ccc(-c2noc(Cn3c(=O)c4ccccc4n(CC(=O)Nc4cccc(OC)c4)c3=O)n2)cc1	82% (inactive)
Cc1ccccc1CN1C(=O)c2ccccc2Sc2ccc(C(=O)NC(C)c3ccccc3)cc21 (stereo unspecified)	81% (inactive)
Cc1ccccc1CN1c2ccccc2S(=O)(=O)c2ccccc21	73% (inactive)
CCOc1ccccc1NC(=O)CN1c2ccccc2S(=O)(=O)c2ccccc21	10% (active)
Cc1ccc(Cl)cc1NC(=O)CN1C(=O)C(C)(C)c2cc(S(=O)(=O)N3CCCCC3)ccc21	1% (active)
CCN(CC)CCNC(=O)c1[nH]c2ccccc2c1Sc1ccc(Cl)cc1	42% (inactive)
Cc1ccc(NS(=O)(=O)c2cn(C)c(C)n2)c(Br)c1	88% (inactive)
COc1ccc(-c2noc(CN(C(=O)c3ccc(C)cc3C)C(C)C)n2)cc1	0% (active)

Compound	survival
CC(C)(C)c1ccc(-c2nc(NC(=O)CSc3ncnc4sc5c(c34)CCCC5)ns2)cc1	73% (inactive)
COC(=O)c1ccccc1NC(=O)CSc1nc2ccsc2c(=O)n1CCC(C)C	78% (inactive)
COc1ccc(Nc2ncnc3sc4c(c23)CCCC4)cc1	73% (inactive)
CCN(CC)C(=O)N1c2ccccc2Sc2ccccc21	108% (inactive)
OCc1nc2ccccc2n1Cc1c(F)cccc1Cl	98% (inactive)
CCOc1ccc(-c2nonc2NC(=O)c2oc3c(C)c(C)ccc3c2C)cc1OCC	82% (inactive)
CC(C)(C)n1cnc2cc(NCc3ccccc3Cl)ccc21	8% (active)
Cc1ccccc1NS(=O)(=O)c1ccc2[nH]cc(C(=O)N3CCCC3)c(=O)c2c1	99% (inactive)
COc1ccc(OCC(=O)Nc2cc(-c3nc4ccccc4o3)ccc2Cl)cc1	104% (inactive)
CCOC(=O)c1cc(-c2ccccc2)n(-c2cccc(C(=O)Nc3cc(OC)cc(OC)c3)c2)c1C	88% (inactive)
COc1ccc(-c2cc(C(F)(F)F)nc(NCc3ccccc3)n2)cc1	-5% (active)
COC(=O)c1cccnc1-n1c(=O)c2cccnc2n(CC(=O)Nc2ccccc2F)c1=O	84% (inactive)
CCOC(=O)c1c(NC(=O)c2noc3c2CC(C(C)(C)C)CC3)sc2c1CCCC2 (stereo unspecified)	88% (inactive)
COc1cccc(-c2cc(C(=O)Nc3cc(OC)c(OC)c(OC)c3)on2)c1	69% (inactive)
Cc1ccccc1CNC(=O)C(=O)NCC(c1cccs1)S(=O)(=O)c1ccc(Cl)cc1 (stereo unspecified)	74% (inactive)
Cc1ccc(Cl)cc1NC(=O)CSc1nc(C)c(C)c(C)c1C#N	86% (inactive)
COc1ccc(-c2noc(CN(C(=O)Cc3ccc(C)cc3)C(C)C)n2)cc1	5% (active)
COc1ccc(-c2noc(N3CCN(c4cccc(Cl)c4)CC3)n2)cc1OC	73% (inactive)
COc1ccc(Cn2c(SCC(=O)Nc3ccc(OC)cc3)nc3ccccc32)cc1	85% (inactive)

Compound	survival
O=C(CSc1ccccc1)N1CCc2c([nH]c3ccccc23)C1c1ccc(Cl)cc1 (stereo unspecified)	64% (inactive)
COc1ccc(CCC(=O)NCc2nc3cccnc3n2Cc2cccc(OC)c2)cc1	73% (inactive)
CCc1ccc(-c2[nH]c3c(c2-c2c(-n4cccc4)n(C)c(=O)n(C)c2=O)c(=O)n(C)c(=O)n3C)cc1	105% (inactive)
Cc1ccc2nc(Cl)c3cc(C(=O)N(C)C4CCCCC4)sc3c2c1	35% (inactive)
CCC(=O)N1CCc2cc(Br)cc(S(=O)(=O)N3CCC(C(=O)Nc4cccc(C)c4)CC3)c21	94% (inactive)
CNc1nc(OCC#N)nc(N2CCCCC2)n1	119% (inactive)
CC(C)CN(CC(C)C)c1nc(-c2ccc(Cl)cc2)nc2ccccc12	-1% (active)
CCOc1ccc(NC(=O)NCc2cccn2Cc2ccccc2)cc1	64% (inactive)
Cc1noc(-c2ccc(-c3noc(-c4ccc(Cl)cc4)n3)cc2)n1	87% (inactive)
COc1ccc(-c2nnc(SCc3cccc(Cl)c3)o2)cc1	13% (active)
Cc1ccccc1Cn1c2ccccc2c2cnn(CC(=O)N3CCC(C)CC3)c(=O)c21	12% (active)
CC1(C)CC(NC(=O)NCc2ccc3c(c2)OCO3)CC(C)(CNC(=O)NCc2ccc3c(c2)OCO3)C1 (stereo unspecified)	117% (inactive)
Cc1cccc(N2CCN(S(=O)(=O)c3ccc(F)c(C(=O)Nc4cccc(Cl)c4C)c3)CC2C)c1 (stereo unspecified)	100% (inactive)
CCOC(=O)c1c(-c2ccccc2)oc2ccc(NS(=O)(=O)c3ccc(OC)cc3)cc12	66% (inactive)
CCc1ccc(NC(=O)C(CC)n2nnc(C(=O)OC)c2C(=O)OC)cc1 (stereo unspecified)	-1% (active)
CC1=CC(C)C2C(=O)N(c3ccccc3)C(=O)C2C1 (stereo unspecified)	111% (inactive)
COc1cc(Nc2nc(SCc3ccccc3Cl)nc3ccccc23)cc(OC)c1	95% (inactive)
Cc1ccc(-n2nc(C(=O)Nc3ccc(C)c(F)c3)c(=O)n(C)c2=O)cc1	68% (inactive)
